{"source": "the supplement of paper PMC8866396", "note": "± gives the standard deviation of the averaged measurements.", "data": [{"system": "IL-6-GFP PC-9", "experiment": "cell viability (CCK-8 OD) relative to DMSO control (fraction of control); higher = more viable cells", "settings": "compound concentration: 10 uM; treatment time: 48 h", "method_in_brief": "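PC-9 and PC-9GR lung cancer cells expressing lentiviral IL-6-GFP were plated at 3000 cells/well in 96-well plates and treated for 48 h with each library compound at a final 10 μM. Viability was determined by CCK-8 absorbance as a ratio of each well's optical density to the vehicle control well.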", "values": [{"molecule": "CCC(=O)OC1(C(=O)SCF)C(C)CC2C3CC(F)C4=CC(=O)C=CC4(C)C3(F)C(O)CC21C", "note": "(configuration not stated) [Fluticasone propionate]", "cell viability": "0.821 ± 0.024"}, {"molecule": "CCCCC(=O)OC1(C(=O)CO)C(C)CC2C3CCC4=CC(=O)C=CC4(C)C3(F)C(O)CC21C", "note": "(configuration not stated) [Betamethasone Valerate]", "cell viability": "0.804 ± 0.026"}, {"molecule": "O=C([O-])c1cc(N=Nc2ccc(O)c(C(=O)[O-])c2)ccc1O.[Na+].[Na+]", "note": "[Olsalazine Sodium]", "cell viability": "1.25 ± 0.062"}, {"molecule": "CCC1(O)C(=O)OCc2c1cc1n(c2=O)Cc2cc3c(CN(C)C)c(O)ccc3nc2-1", "note": "(configuration not stated) [Topotecan]", "cell viability": "0.3428 ± 0.0013"}, {"molecule": "CC12CCC(=O)C=C1CCC1C2C(O)CC2(C)C1CCC2(O)C(=O)CO", "note": "(configuration not stated) [Hydrocortisone]", "cell viability": "0.995 ± 0.24"}, {"molecule": "Cc1nnc(C(=O)NC(C)(C)c2nc(C(=O)NCc3ccc(F)cc3)c(O)c(=O)n2C)o1", "note": "[Raltegravir (MK-0518)]", "cell viability": "1.39 ± 0.3"}, {"molecule": "CNC1CCC(c2ccc(Cl)c(Cl)c2)c2ccccc21.Cl", "note": "(configuration not stated) [Sertraline HCl]", "cell viability": "0.664 ± 0.35"}, {"molecule": "O=S1(=O)CCN(CN2CCS(=O)(=O)NC2)CN1", "note": "[Taurolidine]", "cell viability": "1.234 ± 0.011"}, {"molecule": "C#Cc1cccc(Nc2ncnc3cc(OCCOC)c(OCCOC)cc23)c1.Cl", "note": "[Erlotinib HCl (OSI-744)]", "cell viability": "0.388 ± 0.33"}, {"molecule": "CC12CCC(CC1)C(C)(C)O2", "note": "[Eucalyptol]", "cell viability": "1.33 ± 0.048"}, {"molecule": "CC(=O)OC(C)OC(=O)C(C)c1ccc(-c2ccccc2)c(F)c1", "note": "(configuration not stated) [Flurbiprofen Axetil]", "cell viability": "1.16 ± 0.038"}, {"molecule": "CNCC(O)c1ccc(O)c(O)c1.O=C(O)C(O)C(O)C(=O)O", "note": "(configuration not stated) [Epinephrine bitartrate]", "cell viability": "1.2 ± 0.022"}]}]}
